The values below come from PubChem BioAssay AID1259415 (National Center for Advancing Translational Sciences (NCATS), 2018).

The whole screen tested about 410,000 compounds, of which about 18,000 (4.4%) were called active. About 7% were inconclusive and are not listed. The entries come from a sample that favours actives as a whole. A number with no mark means an inactive call. Cut-off read from the data, not from the text of the source: active = activity change below about -60%; inconclusive = no clear call, values can overlap the other calls; inactive = above about -39%.
% is set by controls: 0 for no effect and ±100 for the full control effect.

A short description of this experiment: qHTS Assay for inhibitors of the human cytomegalovirus (HCMV). As to conditions: HFF cells, HCMV-luciferase reporter, 72 h; at 57.5 µM; active compounds read low. An outline of the steps:
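Two compound doses tested in HFFs infected with HCMV-luciferase, MOI 1 PFU/cell, 72 h at 37C. Lysate luminescence read with OneGlo; data normalized against buffer-only and 10uM Salinomycin inhibitor controls.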
A general note: qHTS replaces the single test concentration by a dilution series.
With `CCOc1ccc(/C=C(\C#N)c2nc3ccccc3c(=O)[nH]2)cc1OC`, the activity change, negative = inhibition is 18%.
In the case of `N#Cc1nc(/C=C/c2ccc(F)cc2)oc1NC1CCCCC1` it was -16.7%; in that of `CCC1=Nc2cc(C(=O)NCCCOC(C)C)ccc2Sc2ccc(C)cc21`, -62.8% (active).
For `CCSc1ncc(Cl)c(C(=O)Nc2c(C(=O)c3ccccc3)oc3ccccc23)n1` the value was 12.8%; for `COc1ccc(C(CNC(=O)c2ccc(NS(=O)(=O)c3ccc(F)c(C)c3)cc2)N(C)C)cc1` (centres undefined), -9.49%; for `COCCCNC(=O)c1cccc2c(-c3ccc(O)c(OC)c3)coc12`, 71.3%.
In the case of `Cc1ccc(NC(=O)c2ccc(CSc3ncnc4nc[nH]c34)cc2)c(C)c1` it was -37%; in that of `COc1cccc(C(O)c2nc(-c3ccc(C)c(C)c3)cs2)c1` (centres undefined), -60.7% (active).
In the case of `O=C(/C=C/c1ccccc1)Nc1cc(-c2nc3cc(Cl)ccc3o2)ccc1Cl`, the activity change, negative = inhibition was 88.6%.
For `CCOc1ccc(NC(=O)Cn2c(=O)n(CCCC(=O)NCc3ccc4c(c3)OCO4)c(=O)c3ccccc32)cc1`, the activity change, negative = inhibition is 22.9%.
For `O=C(Nc1ccccc1Cl)N1CCC(CN2CCCC2)CC1`, the activity change, negative = inhibition was 37.3%.
In the case of `Cn1c(=O)c2c(n3c4ccccc4nc13)NC(=O)CC2c1cccc(Cl)c1` (centres undefined) it was 1.23%; in that of `Fc1ccccc1-c1noc2nc(OCc3ccc(OC(F)F)cc3)ccc12`, 7.83%; in that of `O=C(CN1c2ccccc2S(=O)(=O)c2ccccc21)Nc1cccc(C(F)(F)F)c1`, 14.4%.
`CCN(CC)c1ccc(/C=N/NC(=O)c2cnccn2)c(O)c1`: the activity change, negative = inhibition is -98.7% (active).
In the case of `CCCN(CCC)CCCNC(=O)Cn1cc2c(n1)-c1c(oc(C(=O)N3CCCC3)c1C)CC2` it was -39.7%.
In the case of `Cc1sc2ncnc(N3CCC(C(=O)Nc4ccc(F)cc4Cl)CC3)c2c1C` it was -21.6%.
Take `CCCOc1ccc(C2c3c(-c4ccccc4O)n[nH]c3C(=O)N2Cc2cccnc2)cc1` (centres undefined): the activity change, negative = inhibition was 8.52%.
In the case of `CC(=O)Nc1cc(C(=O)NCc2ccc(F)cc2Cl)ccc1Sc1ccc(Cl)cc1` it was 5.5%; in that of `O=c1c(=O)n(Cc2c(F)cccc2Cl)ccn1Cc1ccccc1`, -4.43%; in that of `Cc1scc(C(=O)NNC(=S)NCC(C)C)c1C`, -1.28%.
For `CSc1nc(N(C)NC(=O)c2cccc(C)c2)c2ccccc2n1` the value was -87.3% (active).
Take `O=C(Nc1ccc(OC(F)(F)F)cc1)c1ccc2c(c1)no[n+]2[O-]`: the activity change, negative = inhibition is -88.8% (active).
For `O=C1CCCc2cc(S(=O)(=O)N3CCCC(C(=O)NCc4ccccc4)C3)ccc2N1` (centres undefined) the value was -3.71%; for `O=[N+]([O-])c1ccc(C(S(=O)(=O)Cc2ccccc2)S(=O)(=O)Cc2ccccc2)cc1`, -20.9%.
In the case of `CCOC(=O)C1(Cc2cccc(OC)c2)CCN(C(C)CC(C)(C)O)CC1` (centres undefined) it was 14%; in that of `O=c1c2ccccc2nc(/C=C/c2ccco2)n1-c1ccccc1O`, -24%.
Take `COC(=O)c1ccc2nc(-c3ccc(Cl)cc3)c(Cc3cccc(F)c3)n2c1`: the activity change, negative = inhibition is -17.1%.
In the case of `CCc1nn(CC(=O)NCC(C)c2ccccc2)c(=O)c2cc3occc3n12` (centres undefined) it was -13.6%; in that of `COc1ccccc1/C=C1\SC(=O)N(CCC(=O)N(C)C2CCS(=O)(=O)C2)C1=O` (centres undefined), -7.61%; in that of `Cc1cc(C)cc(Oc2nc3c(C)cccn3c(=O)c2/C=C(\C#N)C(=O)NC2CCS(=O)(=O)C2)c1` (centres undefined), 44.8%.
Turning to `CCOC(=O)C1Cn2c(nc3c(c2=O)C(C)(CC)Cc2ccccc2-3)S1` (centres undefined), the activity change, negative = inhibition was -19.7%.
In the case of `O=C(Cn1c(=O)nc(-c2ccccc2)c2cc(Cl)ccc21)NCc1ccc(Cl)cc1` it was 4.55%; in that of `Fc1ccccc1N=C1Nc2cccc3cccc1c23`, -68.6% (active).
For `O=C(Nc1c(Cl)c(C2CC2)nn1-c1ccccc1)C(Cl)(Cl)Cl` the value was 12.3%.
For `O=C(NCc1ccc(F)cc1)c1ccc(Cn2c(SCc3ccc(F)cc3)nc3cccnc32)cc1` the value was 16%.
As to `O=C1C=C(c2ccnc3cc(Cl)ccc23)C[C@@H](c2ccc3c(c2)OCO3)C1`, the activity change, negative = inhibition is -66.7% (active).
For `CCn1cc2nc(SCc3ccccc3Cl)n(CCc3ccccc3)c(=O)c2n1` the value was -14.7%.
On to `COC(=O)c1ccc2c(c1)N(CC(=O)Nc1ccc(C)c(C)c1)C(=O)c1ccccc1S2`, for which the activity change, negative = inhibition was 6.12%.
In the case of `COc1ccc(CNC(=O)COc2cccnc2[N+](=O)[O-])cc1` it was 1.06%; in that of `COC(=O)c1ccc(C2C(C(=O)Nc3ccccc3)=C(C)Nc3nc4ccccc4n32)cc1` (centres undefined), 1.76%.
Consider `CCOC(=O)[C@]12Cc3ccccc3[C@H]1N(C1CCCCC1)C(=O)c1cc(OC)ccc12`, for which the activity change, negative = inhibition was -101% (active).
For `CCOc1ccc(N(CC)C(=O)c2cc3c(=O)oc4ccccc4c3s2)cc1` the value was 5.06%; for `CCCCOC(=O)CCCc1ccc([N+](=O)[O-])cc1[N+](=O)[O-]`, -14.8%; for `Cc1cccc(N=C2SC(C)CN2C(=O)CN2C(=O)NC3(CCCC3)C2=O)c1` (centres undefined), 0.641%.
In the case of `O=C(COC(=O)c1cncc(Br)c1)Nc1ccc(S(=O)(=O)N2CCOCC2)cc1` it was -8.88%.
In the case of `OCCCNc1nccc(-c2cc(Nc3cccc(Cl)c3)ncn2)n1` it was -97.8% (active).
`COC(=O)c1cnc(N2CCN(c3ccccc3OC)CC2)c2ccccc12`: the activity change, negative = inhibition is -6.88%.
In the case of `O=C(c1ccc(N2CCOCC2)c([N+](=O)[O-])c1)N1CCN(c2ccccc2F)CC1` it was -77.5% (active); in that of `CC1CCCCN1CC(=O)N1CCCc2c1c(=O)oc1ccc(OCc3ccccc3)cc21` (centres undefined), -2.34%.
In the case of `O=C(NC1(C(F)(F)F)N=C(c2ccccc2)N(C2CCCCC2)C1=O)c1ccccc1F` (centres undefined) it was -18.3%; in that of `COCCn1c(SCC(=O)c2cc(C)ccc2C)nc2cc(C(=O)NC3CCCC3)ccc2c1=O`, -4.52%.
In the case of `Cc1csc2nc(COc3ccc(NC(=O)COc4ccccc4)cc3)cc(=O)n12` it was -18.6%; in that of `CC(C)(C)c1ccc(S(=O)(=O)Nc2ccc(O)c(Sc3nc4ccccc4s3)c2)cc1`, -13.2%; in that of `O=C(Nc1ccc(Br)cn1)C1CCN(S(=O)(=O)c2cccs2)CC1`, -89.3% (active).
For `CCOC(=O)c1ccc(NC(=O)c2c(NCc3cccs3)sc3c2CCCC3)cc1`, the activity change, negative = inhibition was -7.9%.
For `O=C(NCc1ccncc1)c1cccc(NS(=O)(=O)c2ccc(F)c(F)c2)c1` the value was -101% (active); for `O=c1c(NCc2cccs2)nccn1-c1ccccc1`, 54.2%; for `CCN(CC)CCCNC(=O)c1ccc2c(=O)n(Cc3ccc4c(c3)OCO4)c(=S)[nH]c2c1`, 69.4%.
